According to the supplement of paper PMC8728848:
Many of the other results were omitted from the sample, so the strongest signals are more common in it than they were.

Key:
Experiment in all cases: glycan array binding signal (z-score within array); higher = stronger binding
Details in all cases: glycan notation: IUPAC condensed, linker removed
[1] = target: Fuc(a1-2)Gal(b1-3)GlcNAc(b1-3)GalNAc
Summary of the method: (§1)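 Glycan array binding is given as a within-array Z-score, which can be read as non-binding when negative. The arrays, 3228 of them, came from the Consortium for Functional Glycomics database and were retained only where the protein sequence was available. Z-scores were averaged across arrays of the same protein sequence at different concentrations or buffers and across linkers.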

[2] = target: Fuc(a1-2)Gal(b1-4)GlcNAc6S
Summary of the method: as §1

[3] = target: Fuc(a1-2)Gal(b1-4)[Fuc(a1-3)]GlcNAc(b1-2)[Fuc(a1-2)Gal(b1-4)[Fuc(a1-3)]GlcNAc(b1-4)]Man(a1-3)[Fuc(a1-2)Gal(b1-4)[Fuc(a1-3)]GlcNAc(b1-2)Man(a1-6)]Man(b1-4)GlcNAc(b1-4)GlcNAc
Summary of the method: as §1

[4] = target: Fuc(a1-2)Gal(b1-4)[Fuc(a1-3)]GlcNAc(b1-3)[Neu5Ac(a2-6)Gal(b1-4)GlcNAc(b1-6)]Gal(b1-4)Glc
Summary of the method: as §1

[5] = target: Fuc(a1-2)Gal6S(b1-4)Glc
Summary of the method: as §1

[6] = target: Fuc(a1-2)[Gal(a1-3)]Gal(b1-3)GlcNAc
Summary of the method: as §1

[7] = target: Fuc(a1-2)[GalNAc(a1-3)]Gal(b1-3)GalNAc(b1-3)Gal(a1-4)Gal(b1-4)Glc
Summary of the method: as §1

[8] = target: Fuc(a1-2)[GalNAc(a1-3)]Gal(b1-4)GlcNAc(b1-2)Man(a1-3)[Fuc(a1-2)[GalNAc(a1-3)]Gal(b1-4)GlcNAc(b1-2)Man(a1-6)]Man(b1-4)GlcNAc(b1-4)[Fuc(a1-6)]GlcNAc
Summary of the method: as §1

[9] = target: Fuc(a1-2)[GalNAc(a1-3)]Gal(b1-4)GlcNAc(b1-3)Gal(b1-4)GlcNAc(b1-3)Gal(b1-4)GlcNAc
Summary of the method: as §1

[10] = target: Fuc(a1-2)[GalNAc(a1-3)]Gal(b1-4)[Fuc(a1-3)]GlcNAc(b1-3)GalNAc
Summary of the method: as §1

[11] = target: Fuc(a1-4)GlcNAc
Summary of the method: as §1

[12] = target: Gal(a1-3)Gal(b1-4)GlcNAc(b1-2)Man(a1-3)[Gal(a1-3)Gal(b1-4)GlcNAc(b1-2)Man(a1-6)]Man(b1-4)GlcNAc(b1-4)GlcNAc
Summary of the method: as §1

[13] = target: Gal(b1-3)GalNAc(b1-3)Gal
Summary of the method: as §1

[14] = target: Gal(b1-3)GlcNAc(a1-6)Gal(b1-4)GlcNAc
Summary of the method: as §1

[15] = target: Gal(b1-3)GlcNAc(b1-2)Man(a1-3)[Gal(b1-3)GlcNAc(b1-2)Man(a1-6)]Man(b1-4)GlcNAc(b1-4)[Fuc(a1-6)]GlcNAc
Summary of the method: as §1

[16] = target: Gal(b1-3)GlcNAc(b1-2)[Gal(b1-3)GlcNAc(b1-6)]Man(a1-6)[Gal(b1-3)GlcNAc(b1-2)Man(a1-3)]Man(b1-4)GlcNAc(b1-4)GlcNAc
Summary of the method: as §1

[17] = target: Gal(b1-3)GlcNAc(b1-3)Gal(b1-4)Glc
Summary of the method: as §1

[18] = target: Gal(b1-3)GlcNAc(b1-3)Gal(b1-4)GlcNAc(b1-2)[Gal(b1-3)GlcNAc(b1-3)Gal(b1-4)GlcNAc(b1-6)]Man(a1-6)[Gal(b1-3)GlcNAc(b1-3)Gal(b1-4)GlcNAc(b1-2)Man(a1-3)]Man(b1-4)GlcNAc(b1-4)[Fuc(a1-6)]GlcNAc
Summary of the method: as §1

[19] = target: Gal(b1-3)GlcNAc(b1-3)Gal(b1-4)GlcNAc(b1-3)Gal(b1-4)GlcNAc(b1-2)[Gal(b1-3)GlcNAc(b1-3)Gal(b1-4)GlcNAc(b1-3)Gal(b1-4)GlcNAc(b1-6)]Man(a1-6)[Gal(b1-3)GlcNAc(b1-3)Gal(b1-4)GlcNAc(b1-3)Gal(b1-4)GlcNAc(b1-2)Man(a1-3)]Man(b1-4)GlcNAc(b1-4)[Fuc(a1-6)]GlcNAc
Summary of the method: as §1

[20] = target: Gal(b1-3)[Fuc(a1-4)]GlcNAc(b1-6)GalNAc
Summary of the method: as §1

[21] = target: Gal(b1-4)GalNAc(a1-3)[Fuc(a1-2)]Gal(b1-4)GlcNAc
Summary of the method: as §1

[22] = target: Gal(b1-4)Glc
Summary of the method: as §1

[23] = target: Gal(b1-4)GlcNAc(b1-3)Gal(b1-3)GalNAc
Summary of the method: as §1

[24] = target: Gal(b1-4)GlcNAc(b1-3)Gal(b1-4)GlcNAc(b1-3)Gal(b1-4)GlcNAc(b1-3)Gal(b1-4)GlcNAc(b1-3)Gal(b1-4)GlcNAc(b1-2)Man(a1-3)[Gal(b1-4)GlcNAc(b1-3)Gal(b1-4)GlcNAc(b1-3)Gal(b1-4)GlcNAc(b1-3)Gal(b1-4)GlcNAc(b1-3)Gal(b1-4)GlcNAc(b1-2)Man(a1-6)]Man(b1-4)GlcNAc(b1-4)GlcNAc
Summary of the method: as §1

[25] = target: Gal(b1-4)GlcNAc(b1-3)Gal(b1-4)GlcNAc(b1-3)Gal(b1-4)GlcNAc(b1-3)Gal(b1-4)GlcNAc(b1-3)Gal(b1-4)GlcNAc(b1-2)[Gal(b1-4)GlcNAc(b1-3)Gal(b1-4)GlcNAc(b1-3)Gal(b1-4)GlcNAc(b1-3)Gal(b1-4)GlcNAc(b1-3)Gal(b1-4)GlcNAc(b1-6)]Man(a1-6)[Gal(b1-4)GlcNAc(b1-3)Gal(b1-4)GlcNAc(b1-3)Gal(b1-4)GlcNAc(b1-3)Gal(b1-4)GlcNAc(b1-3)Gal(b1-4)GlcNAc(b1-2)Man(a1-3)]Man(b1-4)GlcNAc(b1-4)[Fuc(a1-6)]GlcNAc
Summary of the method: as §1

[26] = target: Gal3S(b1-4)Glc
Summary of the method: as §1

[27] = target: Gal6S(b1-3)GlcNAc
Summary of the method: as §1

[28] = target: GalNAc(a1-3)GalNAc(b1-3)Gal(a1-4)Gal(b1-4)Glc
Summary of the method: as §1

[29] = target: GalNAc(b1-3)Gal
Summary of the method: as §1

[30] = target: GalNAc(b1-3)GalNAc
Summary of the method: as §1

B1: FimD (Bordetella pertussis) (protein)
chain: MPARVISFCGAALAVWAGLAVQPAMAVDPPVDCGRALGLHFWSSASLISDQTPDGTLIGKPVVGRSLLSKSCKVPDDIKEDLSDNHDGEPVDIVLELGSNYKIRPQSYGHPGIVVDLPFGSTEETGIAIYIDFGSSPMQKVGERQWLYPQKGEVLFDVLTINGDNAEVRYQAIKVGPLKRPRKLVLSQFPNLFTYKWVFMRGTSQERVLAQGTIDTDVATSTIDLKTCRYTSQTVSLPIIQRSALTGVGTTLGMTDFQMPFWCYGWPKVSVYMSATKTQTGVDGVALPATGQAAGMASGVGVQLINGKTQQPVKLGLQGKIALPEAQQTESATFSLPMKAQYYQTSTSTSAGKLSVTYAVTLNYD
[1]
  glycan array binding signal (z-score): -0.342
[2]
  glycan array binding signal (z-score): -0.052
[3]
  glycan array binding signal (z-score): 0.133
[4]
  glycan array binding signal (z-score): -0.355
[5]
  glycan array binding signal (z-score): -0.056
[6]
  glycan array binding signal (z-score): -0.256
[7]
  glycan array binding signal (z-score): -0.248
[8]
  glycan array binding signal (z-score): -0.394
[9]
  glycan array binding signal (z-score): 0.141
[10]
  glycan array binding signal (z-score): 19.2
[11]
  glycan array binding signal (z-score): 1.73
[12]
  glycan array binding signal (z-score): 1.67
[13]
  glycan array binding signal (z-score): -0.089
[14]
  glycan array binding signal (z-score): -0.163
[15]
  glycan array binding signal (z-score): 0.621
[16]
  glycan array binding signal (z-score): 0.171
[17]
  glycan array binding signal (z-score): -0.264
[18]
  glycan array binding signal (z-score): 1.82
[19]
  glycan array binding signal (z-score): 0.259
[20]
  glycan array binding signal (z-score): 2.73
[21]
  glycan array binding signal (z-score): -0.051
[22]
  glycan array binding signal (z-score): -0.288
[23]
  glycan array binding signal (z-score): -0.264
[24]
  glycan array binding signal (z-score): 0.072
[25]
  glycan array binding signal (z-score): 0.919
[26]
  glycan array binding signal (z-score): -0.263
[27]
  glycan array binding signal (z-score): 0.772
[28]
  glycan array binding signal (z-score): -0.169
[29]
  glycan array binding signal (z-score): 0.008
[30]
  glycan array binding signal (z-score): -0.207
